Experimental data as given in PubChem BioAssay AID686978 (National Center for Advancing Translational Sciences (NCATS), 2013).
Several values for one entry are separate records, joined by “and”; a condition that tells them apart may be missing. Identical values can stand only once. Out of some 420,000 compounds screened, about 64,000 (15%) were called active. Roughly 27% stayed inconclusive and do not appear here. Calls come from the whole dose curve; as a rule, active = well fitted inhibition curve with a large enough effect; inconclusive = small, poorly fitted or top-dose-only effect; inactive = flat fitted curve, though single readings scatter. A selection follows. Where a call stands in place of a potency, no number is given. A structure can be active in one record and inactive in another.

Experiment: qHTS for Inhibitors of human tyrosyl-DNA phosphodiesterase 1 (TDP1): qHTS in cells in absence of CPT; note: nearly all actives have a fitted effect of over 55% in size
Conditions: DT40 Tdp1-/- hTDP1 cells, no CPT, ATP luminescence, 48 h; activity change, negative = growth inhibition: at 46.2 µM (top of the series)
In short: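 No-CPT arm: Tdp1-/-;hTDP1 DT40 cells (400/well) plus compounds, incubated ≥48 hr at 37 °C. Readout CellTiter-Glo luminescence.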
Potency is the fitted concentration of half-maximal effect.

Compound | Potency
CCOC(=O)CCNC(=O)N1CCCC(C(=O)c2ccccc2SC)C1 (centres undefined) | inactive
CCN(CC(=O)Nc1c(F)cccc1F)C(=O)c1ccc(-c2ccc(C(C)=O)cc2)o1 | inactive
CC(C)(C)n1nnnc1C(c1ccc(Cl)cc1)N1CCSCC1 (centres undefined) | inactive
O=C1CSC(c2cccc(F)c2)N1c1ccc(O)cc1 (centres undefined) | inactive
CSc1nc(C)nc2c1c(=O)n(C)c(=O)n2C | inactive
OCCC1CN(Cc2cccc(O)c2)CCN1CCc1ccccc1 (centres undefined) | inactive
CCc1cccc(NC(=O)CCNS(=O)(=O)c2cccc3nonc23)c1 | inactive
Cc1cc(C)nc(N(C#N)CC(=O)Nc2ccccc2)n1 | inactive
CC1Cc2[nH][nH]c(=O)c2C(C2CC2)O1 (centres undefined) | inactive
COc1ccc(NC(=O)CSc2nc3ccccc3c(=O)n2C)cc1 | 10.3 µM (active)
COc1ccccc1NC(=O)c1cc(N2C(=O)C3C4CCC(C4)C3C2=O)ccc1Cl (centres undefined) | inactive
CN1CCN(CC(=O)Nc2cccc([N+](=O)[O-])c2)CC1 | inactive
O=C(CNS(=O)(=O)c1ccc2ccccc2c1)Nc1ccc(F)c(F)c1F | inactive
O=C(O)C1=C(C(=O)O)C2CCC1C2 | inactive
COc1ccc(NC(=O)CNC(=O)Cn2ccc3ccccc3c2=O)c(OC)c1 | inactive
Cc1cccc(-c2nc(Nc3ccc(O)cc3)c3ccccc3n2)c1 | 20.6 µM (active)
CCOCCc1c(O)nc(SCC(=O)NCc2ccco2)[nH]c1=O | inactive
COc1cc(C2C(C(=O)c3ccc(C)o3)=C(O)C(=O)N2Cc2cccnc2)ccc1O (centres undefined) | inactive
O=C(N/N=C/c1ccc([N+](=O)[O-])o1)c1cn(-c2ccccc2)nc1-c1ccc(F)cc1 | 5.8 µM (active)
CC(C)(C)CC(=O)Nc1nc(C(N)Cc2ccc(C(F)(F)F)cc2)cs1 (centres undefined) | 16.4 µM (active)
CCN(c1ccccc1)S(=O)(=O)c1ccc(NC(=O)C(C)(C)C)cc1 | inactive
O=C(NCCCN1CCOCC1)c1cn(-c2ccccc2)nc1-c1ccc(F)cc1 | inactive

Compound | Potency
CC1=C(C(=O)N2CCOCC2)CC(CC(=O)NCCCN(C)C)C(=O)N1Cc1ccc(C(C)(C)C)cc1 (centres undefined) | inactive
O=C(NCC(O)c1ccc([N+](=O)[O-])cc1)C1CCCCC1 (centres undefined) | inactive
c1ccc2c(c1)C(=NC1CCCCC1)NC2=NC1CCCCC1 | 14.6 µM (active)
Cc1cccc(C)c1NC(=O)CN1CCN(c2ccc(F)cc2)CC1 | 20.6 µM (active)
O=C(OCCN1CCOCC1)C1(c2ccccc2)CCCCC1 | inactive and 26.6 µM (active)
Cc1cccc(NC(=O)CN2CCN(CC(=O)NCC3(N4CCCCC4)CCCCC3)CC2)c1C | inactive
CCS(=O)(=O)N1CCCC(C(=O)NCCCN(C)Cc2ccccc2)C1 (centres undefined) | inactive
CC(C)CCN1CCC(C)(NC(=O)c2ccccc2)C1=O (centres undefined) | inactive
CCCCN(CC)CCNC(=O)c1[nH]c(C)c(C(C)=O)c1C | inactive
CCOC(=O)N1CCN(Cc2oc(CO)cc(=O)c2O)CC1 | inactive
COc1ccc(-c2ccc3c(c2)[C@@H]2C[C@H](N(C)S(=O)(=O)c4ccccc4)[C@H]([C@H](C)O)C(=O)N2CC3)cc1 | 16.4 µM (active)
COc1ccccc1C(=O)NC(=O)COC(=O)c1ccco1 | inactive
O=C(NCCCO)C(=O)Nc1c2c(nn1-c1ccccc1)CSC2 | inactive
O=C(Nc1ncccc1O)c1ccc(S(=O)(=O)N2CCCC2)cc1 | 18.4 µM (active)
CC1(C(=O)NS(=O)(=O)c2ccccc2)CCN1C(=O)c1ccccc1 (centres undefined) | inactive
CC(C)(C)c1cc[n+](-c2[nH]c(=O)sc2/C=N/N=C(\[O-])c2ccccc2)cc1 | inactive
Cc1nn(Cc2ccccc2)c(C)c1NS(=O)(=O)c1ccccc1 | inactive
CCc1ccccc1OCCSc1nc(-c2cccs2)nc2cc(=O)[nH]n12 | inactive
CCc1ccc(S(=O)(=O)Nc2cc3c(cc2N2CCCCC2)n(C)c(=O)c(=O)n3C)cc1 | inactive
COc1ccc(N(C)S(=O)(=O)c2cccc3nsnc23)cc1 | inactive
O=C(C1CCN(CC2CCCCC2)CC1)N1CCCC1 | inactive
CCc1nnc(NC(=O)CSc2nc3c(c(=O)n2-c2ccccc2OC)SCC3)s1 | inactive

Compound | Potency
COc1ccc(CCN2C(=O)c3[nH]nc(-c4ccccc4O)c3C2c2ccc(C)cc2)cc1OC (centres undefined) | 18.4 µM (active)
O=C(CCN1C(=O)c2ccccc2C1=O)NCCCn1ccnc1 | inactive
C#CCCCCCCCCCCCCCCCC(=O)O | inactive
O=C(CSc1nnc(-c2ccccc2)o1)N1CCOCC1 | inactive
C#CCOCCOCCOCCNc1nc(N2CCN(C(=O)C([C@@H](C)CC)n3cc(C(N)COC(=O)C(F)(F)F)nn3)CC2)nc(N2CCN(C(=O)[C@H](Cc3ccc(O)cc3)n3cc(C(N)[C@H](C)CC)nn3)CC2)n1 (some centres undefined) | inactive
Cc1ccccc1Nc1nn2c(=O)c3ccc(C(=O)NCCc4ccc(Cl)cc4)cc3nc2s1 | 14.6 µM (active)
Cc1ccccc1NC(=O)c1c(NC(=O)c2ccccc2F)sc2c1CCC(C)C2 (centres undefined) | inactive
Cc1cc(F)ccc1NC(=O)C(C)n1c2ccccc2c2nc(=O)cc(C)n21 (centres undefined) | inactive
CC1CCCCN1S(=O)(=O)CCNC(=O)c1ccccc1 (centres undefined) | inactive
O=C(COC(=O)Cc1ccc([N+](=O)[O-])cc1)NC1CCCCCC1 | inactive
COc1ccc2c(CC(=O)OCC(=O)NC(N)=O)coc2c1 | inactive
Cc1cc(-c2nc(C)c(-c3nnc(SCC(=O)Nc4ccccc4)n3C)s2)no1 | inactive
N/C(=N\c1nc2ccccc2o1)NC(=O)C(Cc1ccccc1)N1C(=O)c2ccccc2C1=O (centres undefined) | inactive
O=C(Nc1ccc(F)cc1)C(=O)c1cn(CC(=O)N2CCOCC2)c2ccccc12 | inactive
COC(=O)c1cn(CC(=O)NCc2cccs2)c2ccccc12 | inactive
COC(=O)N1CCC[C@@]2(CCN(C(=O)NC(C)C)C2)C1 | inactive
O=C(Cn1nnc(-c2ccccc2)n1)NCc1ccccc1 | inactive
O=C(CNC1CCCCC1)NCC1(c2ccccc2)CCCC1 | 23.1 µM (active)
CCCC(NC(=O)c1ccco1)c1nc2ccccc2[nH]1 (centres undefined) | inactive
CC1C(=O)C(C)C(c2ccc(O)cc2)NC1c1ccc(O)cc1 (centres undefined) | inactive
